Screening data (PubChem BioAssay)
This is a sample that favours compounds with a hit; in the whole collection about 6.2% have one here.
KinaseGlo FLuc – Kinase-Glo luciferase inhibition (counter-screen); Q27757; Kinase-Glo luciferase, ATP luminescence, 8 min; Potency, µM (series often up to 38.3 µM), actives largely listed as inhibitors; 200,000 tested, 0.28% active; further: nearly all actives have a fitted effect of over 60% in size
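Substrate mix (final 50 mM imidazole pH 7.2, 50 mM KCl, 7 mM MgCl2, 10 uM ATP, 0.01% Tween 20, 0.05% BSA) plus pin-tool compound, then Kinase-Glo detection mix; 8 min ambient, luminescence read.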
RORgamma inh – blocks mouse ROR gamma transcriptional activity. Drosophila S2 Gal4-RORgamma UAS-luciferase reporter, 20 h. Potency, µM (titrated, usually from 53.6 µM), actives largely listed as inhibitors. 310,000 tested, 5.4% active. AID 2551; further: nearly all actives have a fitted effect of over 60% in size
Target sequence (P51450 whole entry, looked up, the tested form may be a part): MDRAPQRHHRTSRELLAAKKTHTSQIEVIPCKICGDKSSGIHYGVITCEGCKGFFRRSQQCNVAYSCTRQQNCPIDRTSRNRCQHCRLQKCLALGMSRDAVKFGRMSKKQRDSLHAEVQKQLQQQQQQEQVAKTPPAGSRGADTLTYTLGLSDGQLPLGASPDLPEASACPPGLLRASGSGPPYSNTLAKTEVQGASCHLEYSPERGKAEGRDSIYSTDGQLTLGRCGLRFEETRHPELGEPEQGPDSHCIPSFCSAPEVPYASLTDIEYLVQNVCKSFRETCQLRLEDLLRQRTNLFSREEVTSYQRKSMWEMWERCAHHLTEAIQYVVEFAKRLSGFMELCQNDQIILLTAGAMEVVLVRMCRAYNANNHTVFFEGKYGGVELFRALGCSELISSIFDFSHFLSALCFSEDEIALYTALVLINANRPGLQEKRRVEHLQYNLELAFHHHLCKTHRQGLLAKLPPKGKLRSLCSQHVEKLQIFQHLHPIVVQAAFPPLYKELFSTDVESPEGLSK
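Stable Schneider cell line, Gal4 DNA-binding domain fused to ROR gamma, UAS-luciferase. Cmpd 1 hr RT → CuSO4 700 uM final → 20 hr RT → luciferase reagent 10 min → luminescence.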
VP16 counter – inhibits Gal4-VP16 luciferase reporter, ROR gamma counter-screen; 310,000 tested, 3.5% active; Potency, µM (top dose mostly 53.6 µM), usual class: inhibitors; Drosophila S2 Gal4-VP16 UAS-luciferase, luminescence, 20 h;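 further: Gal4-VP16 expression switched on by copper sulfate through the metallothionein promoter; nearly all actives have a fitted effect of over 50% in size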
Large screens that a line does not name were inactive. The call rests on the fitted dose curve; in most records, active means well fitted curve in the direction sought with a large enough effect; inconclusive means small, poorly fitted or top-dose-only effect, or another doubt; inactive means no such curve, though single readings can be large; an effect the other way counts as inactive or inconclusive.

CCOc1ccc(N(CC(=O)NC2CCCCC2)S(=O)(=O)c2ccccc2)cc1	none (no result: KinaseGlo FLuc)
Cc1sc2ncnc(NCC(O)c3ccccc3)c2c1C (stereo unspecified)	RORgamma inh inconclusive, VP16 counter 16µM (no result: KinaseGlo FLuc)
CCOC1=NN(c2ncc(C(F)(F)F)cc2Cl)C(=O)C1	none
Cc1ccc(C(=O)N/N=C/C=C/c2ccccc2)cc1	RORgamma inh 3.16µM, VP16 counter 7.94µM
S=C(NCCc1ccccc1)NCCc1ccccc1	RORgamma inh 7.1µM, VP16 counter 10µM
COc1ccc(C)cc1NC(=O)Nc1ccc(Br)cn1	RORgamma inh 10µM
COc1ccc(C(=O)NCc2nnc(SCC(=O)Nc3cc(C)cc(C)c3)o2)cc1OC	none
Cc1cccc(CCNC(=O)C2CCCN(c3cnccn3)C2)c1 (stereo unspecified)	none (no result: KinaseGlo FLuc)
O=C(COc1cccc2c1CCN(Cc1ccc(Br)cc1)C2=O)NCc1ccco1	RORgamma inh inconclusive
COc1cccc(-n2c(-c3ccc4[nH]c(C)c(C)c4c3)n[nH]c2=S)c1	RORgamma inh inconclusive
C[C@@H]1COC(=O)O1	none (no result: KinaseGlo FLuc)
CCOC(=O)C1=C(C)C(c2ccc(OC)cc2)NC(=S)N1 (stereo unspecified)	RORgamma inh inconclusive
Cc1cc(C(F)(F)F)nn1Cc1n[nH]c(=S)n1-c1cccc(Cl)c1	RORgamma inh 11µM, VP16 counter inconclusive
CC(Sc1nc2cc([N+](=O)[O-])ccc2n1-c1cccc(C(F)(F)F)c1)C(=O)NC(N)=O (stereo unspecified)	RORgamma inh 12.6µM, VP16 counter 20µM
CC(C)c1cccc(C(C)C)c1NC(=O)COC(=O)c1ccc2c(c1)S(=O)(=O)c1ccccc1C2=O	none
Cc1ccc(-c2csc3ncnc(SCc4ccc(C(=O)O)cc4)c23)cc1	RORgamma inh 2.8µM, VP16 counter 4.5µM
Clc1ccc2c(c1)C(C1=NCCN1)c1ccccc1CS2 (stereo unspecified)	none
COc1ccccc1NC(=S)NC(=O)/C=C/c1cccs1	RORgamma inh 4.5µM, VP16 counter 11µM
CC(C1CC1)N(Cc1ccccc1)C(=O)NC(=O)c1ccccc1 (stereo unspecified)	none
C=CCCn1c(Cl)c(C#N)sc1=O	none (no result: KinaseGlo FLuc)
CCOC(=O)C(=O)N/N=C/c1ccco1	none (no result: KinaseGlo FLuc)
Cn1nc(C(=O)Nc2nc3ccccc3[nH]2)ccc1=O	RORgamma inh inconclusive, VP16 counter inconclusive
N#Cc1ccccc1COc1ccc(/C=C/C(=O)O)cc1	RORgamma inh 0.178µM, VP16 counter 0.708µM
Cc1noc(NS(=O)(=O)c2cccc3c(N(C)C)cccc23)c1C	none
O=C(Nc1cnccn1)c1cccc(C(F)(F)F)c1	RORgamma inh inconclusive
COC(=O)c1ccccc1N/C=C/C(=O)c1ccc(Br)cc1	none
COc1cccc(C2NC(=S)NC3=C2CCc2ccccc23)c1 (stereo unspecified)	VP16 counter 0.28µM (no result: KinaseGlo FLuc)
CC(C)Cn1c(SC(C)C(=O)Nc2ccc3c(c2)OCCO3)nc2ccccc2c1=O (stereo unspecified)	RORgamma inh 13µM
COc1cccc(N=Nc2c(C)[nH]n(-c3ccccc3)c2=O)c1	VP16 counter inconclusive (no result: KinaseGlo FLuc)
O=[N+]([O-])c1cccc(/C([O-])=C(/C(=S)Nc2cccc3ccccc23)[n+]2ccccc2)c1	RORgamma inh 10µM, VP16 counter inconclusive
CCCC(C)NC(=S)NC(=O)c1cc(S(=O)(=O)N2CCOCC2)ccc1C (stereo unspecified)	RORgamma inh inconclusive, VP16 counter inconclusive
NS(=O)(=O)c1ccc(CCNC(=O)Cc2ccc(Cl)cc2)cc1	none (no result: KinaseGlo FLuc)
CCOc1ccc(C2Sc3ccccc3NC3=C2C(=O)OC3)cc1 (stereo unspecified)	none
CCC(NC(=S)NCc1ccccc1)C(=O)O (stereo unspecified)	none
Cc1cc(S(=O)(=O)/N=C(\N)c2ccc(C(N)=O)cc2)cc(C)c1F	none (no result: KinaseGlo FLuc)
COc1ccc(S(=O)(=O)NCc2cccnc2)cc1C(=O)Nc1ccccc1	RORgamma inh inconclusive (no result: KinaseGlo FLuc)
C/C(CCc1ccccc1)=N\NC(=O)c1ccccc1[N+](=O)[O-]	none
COc1ccc(NC(=S)N(CCO)Cc2ccccc2)cc1	none
Cc1ccc(S(=O)(=O)N2CCOCC2)cc1C(=O)NC1CCCC1	none (no result: KinaseGlo FLuc)
O=C(Nc1nn[nH]n1)c1cccc([N+](=O)[O-])c1	none
Cc1cc(C)n2nc(-c3ccc(F)cc3)nc2n1	none
O=C1OCC2=C1C(c1ccc3c(c1)OCO3)Sc1ccccc1N2 (stereo unspecified)	VP16 counter 14µM
COc1cc2c(cc1OC)C1O[C@](c3ccsc3)(C2)Oc2cc(C)n(Cc3ccccc3)c(=O)c21	none (no result: KinaseGlo FLuc)
COCc1nnc(NC(=O)c2ccc(S(=O)(=O)N(C)Cc3ccccc3)cc2)o1	RORgamma inh 0.794µM, VP16 counter 2.24µM (no result: KinaseGlo FLuc)
CCc1cc(-c2n[nH]c(C)c2-c2nc(C)cs2)c(O)cc1OC	RORgamma inh 12.6µM, VP16 counter inconclusive (no result: KinaseGlo FLuc)
COc1ccc(CC(=O)N/N=C/c2ccc(-c3ccc(F)cc3)o2)cc1OC	none (no result: KinaseGlo FLuc)
N#C/C(=C(/O)c1cccc(F)c1)c1nc2ccccc2s1	RORgamma inh inconclusive (no result: KinaseGlo FLuc)
COCCCn1cnc2oc3nc4ccccc4nc3c2c1=O	RORgamma inh inconclusive, VP16 counter 1.3µM
OCCN(CCO)c1nc(N2CCCCC2)c2nc(N(CCO)CCO)nc(N3CCCCC3)c2n1	RORgamma inh inconclusive
Cc1ccc2nc(-c3ccc(NC(=O)c4ccc(N)cc4)c(S(=O)(=O)O)c3)sc2c1	none (no result: RORgamma inh, VP16 counter)
CCCCOc1cccc(OCC(=O)Nc2nc3ccccc3[nH]2)c1	RORgamma inh 16µM, VP16 counter inconclusive
CC(NC(=O)C1CCN(c2nnc(N3CCCC3=O)s2)CC1)c1ccccc1 (stereo unspecified)	none (no result: KinaseGlo FLuc)
COc1ccc2c(c1)c(N=NC(N)=S)c(O)n2CC(=O)c1ccccc1	RORgamma inh inconclusive (no result: KinaseGlo FLuc)
Cc1ccc(NC(=S)N=Nc2c(O)n(C)c3ccc(S(=O)(=O)N4CCOCC4)cc23)cc1	RORgamma inh 0.71µM, VP16 counter 1µM
COc1ccc(C(=O)N2CCC3(CCN(C(=O)Nc4cccc(F)c4)CC3)CC2)cc1	none
CC(C)(C)c1ccc(C2CC2C(=O)N/N=C\c2ccc[nH]2)cc1 (stereo unspecified)	RORgamma inh 10µM, VP16 counter 6.31µM
Cc1cccn2cc(-c3ccccc3)nc12	RORgamma inh 11µM
Cn1c(SCn2nnc3ccccc3c2=O)nc2ccccc2c1=O	none
O=C(CC1Sc2ncnn2C1=O)Nc1ccc(Br)cc1 (stereo unspecified)	RORgamma inh inconclusive, VP16 counter 25µM
CCOC(=O)C1(N(CC)CC)Sc2cc(C)ccc2NC1=O (stereo unspecified)	VP16 counter inconclusive
O=C(N/N=C/c1ccc2nccnc2c1)c1ccncc1	none (no result: KinaseGlo FLuc)
CCOC(=O)c1ccccc1NC(=S)N1CCN(C2CCCCC2)CC1	RORgamma inh inconclusive
CC1CCN(C(=O)C(=O)c2cn(CC(=O)N3CCCCCC3)c3ccccc23)CC1	none (no result: KinaseGlo FLuc)
CC(C)(C)C(=O)Nc1ccc(C(=O)N/N=C/c2ccccc2OC(=O)c2ccc(Cl)cc2)cc1	none
C=CCOC(=O)NC(CC(=Nc1ccc(OC)cc1)C(=O)OC)c1ccccc1 (stereo unspecified)	none
Cc1ccccc1NC(=O)N1CCNC(=O)C1CC(=O)Nc1cc(Cl)ccc1Cl (stereo unspecified)	none (no result: KinaseGlo FLuc)
